Results published in the antibiotic and cytotoxicity screens of Wong et al. (2023).
The whole screen tested about 39,000 compounds, of which about 3,300 (8.5%) were called active. For the sample, actives were picked, then their nearest neighbours and some compounds at random.

test system: HepG2; experiment: cytotoxicity call (relative viability < 0.9); settings: 10 µM

Compound	cytotoxicity call
C[C@H](CO)N1C[C@H](C)[C@H](CN(C)Cc2ccncc2)OCCCC[C@H](C)Oc2ccc(NC(=O)Nc3ccccc3)cc2C1=O	inactive
COc1ccc(NC(=O)Nc2cccc3c2O[C@H](CN(C)Cc2ccc(C(=O)Nc4ccccc4N)cc2)[C@@H](C)CN([C@@H](C)CO)C3=O)cc1	inactive
C[C@H]1CN([C@@H](C)CO)C(=O)c2cccc(NC(=O)c3ccncc3)c2O[C@H]1CN(C)S(=O)(=O)c1cn(C)cn1	inactive
C[C@H](CO)N1C[C@H](C)[C@H](CN(C)S(=O)(=O)c2ccccc2F)Oc2ncc(C#Cc3ccncc3)cc2C1=O	active
CC[C@H]1OC(=O)[C@H](C)[C@@H](O[C@H]2C[C@@](C)(OC)[C@@H](O)[C@H](C)O2)[C@@H](C)[C@@H](O[C@H]2O[C@H](C)C[C@H](N(C)C)[C@H]2O)[C@](C)(O)C[C@@H](C)C(=O)[C@H](C)[C@@H](O)[C@]1(C)O	inactive
O=C(CC1CC1)NCc1cnc2n1CCNCC2	inactive
C[C@H]1CCCCO[C@@H](CN(C)C(=O)C2CCCCC2)[C@@H](C)CN([C@@H](C)CO)C(=O)c2cc(NC(=O)Nc3ccc(C(F)(F)F)cc3)ccc2O1	active
C[C@@H]1CCCCO[C@@H](CN(C)Cc2ccccc2)[C@@H](C)CN([C@@H](C)CO)C(=O)c2cc(NS(=O)(=O)c3ccccc3)ccc2O1	active
C[C@@H]1CN([C@H](C)CO)C(=O)Cc2cc(NC(=O)Nc3ccc(F)cc3)ccc2O[C@H]1CN(C)Cc1ccc(C(=O)Nc2ccccc2N)cc1	inactive
Cc1noc(C)c1S(=O)(=O)Nc1ccc2c(c1)C(=O)N([C@H](C)CO)C[C@@H](C)[C@H](CN(C)C)OCCCC[C@@H](C)O2	inactive
COc1ccc(S(=O)(=O)N(C)C[C@@H]2Oc3c(NS(=O)(=O)c4ccc(F)cc4)cccc3C(=O)N([C@H](C)CO)C[C@H]2C)cc1	inactive
C[C@@H]1CN([C@@H](C)CO)S(=O)(=O)c2ccc(-c3ccc(F)cc3)cc2O[C@H]1CN(C)S(C)(=O)=O	inactive
C[C@@H]1CN([C@H](C)CO)C(=O)c2cc(NC(=O)Nc3ccc(F)cc3)ccc2O[C@@H]1CN(C)S(C)(=O)=O	inactive
COc1ccc(C(=O)Nc2ccc(CN3C(=O)[C@]4(O[C@H](CC(=O)N5Cc6ccccc6C[C@H]5CO)[C@@H]([Si](C)(C)c5ccc(OC)cc5)[C@@H]4C)c4ccccc43)cc2)cc1	active
COC(=O)[C@H]1c2cc3c(c(O)c2[C@@H](O[C@@H]2O[C@H](C)[C@H](OC)[C@](C)(OC)[C@@H]2OC)C[C@@]1(C)O)C(=O)c1c(O)cc2c(c1C3=O)O[C@H]1O[C@@]2(C)[C@@H](O)[C@H](N(C)C)[C@@H]1O	active
CC(=O)n1cc([C@@H]2C=C(C(=O)N3CCCCCCC3)O[C@H](OCc3ccc(CO)cc3)C2)c2ccccc21	inactive
C[C@@H]1CN([C@@H](C)CO)C(=O)CCCn2nncc2CO[C@@H]1CN(C)C(=O)Nc1ccc(C(F)(F)F)cc1	inactive
O=C(C[C@H]1C[C@H]2c3cc(NC(=O)Cc4ccncc4)ccc3O[C@H]2[C@@H](CO)O1)NCc1ccc2c(c1)OCO2	inactive
Cc1ccc(S(=O)(=O)Nc2ccc3c(c2)C(=O)N([C@H](C)CO)C[C@H](C)[C@H](CN(C)CC2CCCCC2)OCCCC[C@H](C)O3)cc1	active
C[C@@H]1CN([C@H](C)CO)C(=O)Cc2cc(NC(=O)C3CC3)ccc2O[C@H]1CN(C)C(=O)Nc1ccccc1	inactive

Compound	cytotoxicity call
Cc1ccc(Nc2nc(-c3ccc(C)cc3)c(C)s2)cc1	inactive
Cc1cc(Nc2ncc(Cl)c(Nc3ccccc3S(=O)(=O)C(C)C)n2)c(OC(C)C)cc1C1CCNCC1	active
CN(CCCCCCCCCCN(C)C(=O)Oc1cccc([N+](C)(C)C)c1)C(=O)Oc1cccc([N+](C)(C)C)c1	inactive
COc1ccc(S(=O)(=O)N(C)C[C@H]2OCCCC[C@@H](C)Oc3ccc(NS(=O)(=O)c4ccc(Cl)cc4)cc3C(=O)N([C@@H](C)CO)C[C@H]2C)cc1	active
COC(=O)c1cnn2c(=O)cc(C)[nH]c12	inactive
COc1cccc(NC(=O)N[C@@H]2CC[C@@H](CC(=O)N3CCN(C)CC3)O[C@@H]2CO)c1	active
C[C@@H]1CN([C@@H](C)CO)C(=O)c2cc(NC(=O)Nc3cccc4ccccc34)ccc2O[C@@H](C)CCCCO[C@@H]1CN(C)Cc1ccncc1	inactive
O=C(C[C@H]1CC[C@@H]2[C@H](COC[C@H](O)CN2C(=O)c2cccnc2)O1)NCC1CC1	inactive
Cc1cc(C)cc(C(=O)N(C)[C@H](Cc2ccc(-c3ccccc3)cc2)C(=O)N[C@@H](Cc2c[nH]c3ccccc23)C(=O)O)c1	inactive
Cc1noc(C)c1NC(=O)Nc1ccc2c(c1)C(=O)N([C@@H](C)CO)C[C@H](C)[C@H](CN(C)Cc1ccc(C(F)(F)F)cc1)O2	inactive
Cc1noc(C)c1NC(=O)N(C)C[C@@H]1OCCCC[C@@H](C)Oc2ccc(NC(=O)NC3CCCCC3)cc2C(=O)N([C@H](C)CO)C[C@H]1C	inactive
C[C@@H]1CN([C@@H](C)CO)C(=O)Cc2cc(NS(=O)(=O)c3ccc(Cl)cc3)ccc2O[C@@H]1CN(C)Cc1ccc(Cl)c(Cl)c1	active
C[C@H](CO)N1C[C@H](C)[C@H](CN(C)Cc2ccc(C(F)(F)F)cc2)OCc2ccccc2-c2c(n(C)c3ccccc23)C1=O	inactive
Cc1noc(C)c1NC(=O)Nc1ccc2c(c1)C(=O)N([C@H](C)CO)C[C@@H](C)[C@@H](CN(C)Cc1ccc3c(c1)OCO3)OCCCC[C@H](C)O2	inactive
Cc1ccc(S(=O)(=O)Nc2ccc3c(c2)CC(=O)N([C@H](C)CO)C[C@@H](C)[C@H](CN(C)Cc2ccc(C(F)(F)F)cc2)O3)cc1	inactive
C[C@@H]1CCCCO[C@@H](CN(C)C(=O)Nc2ccc(C(F)(F)F)cc2)[C@H](C)CN([C@H](C)CO)C(=O)c2cc(NS(=O)(=O)c3ccc(F)cc3)ccc2O1	inactive
COc1cccc(NC(=O)N(C)C[C@@H]2Oc3cc(C#CC4(O)CCCC4)ccc3S(=O)(=O)N([C@H](C)CO)C[C@@H]2C)c1	inactive
O=C1NC2=C(C(=O)OC2)[C@H](c2ccccc2)N1	active
C[C@@H]1CN([C@@H](C)CO)C(=O)c2cc(NC(=O)C3CCCCC3)ccc2O[C@@H]1CN(C)Cc1ccc(-c2ccccc2)cc1	active
COc1ccc(NC(=O)Nc2ccc3c(c2)C(=O)N([C@@H](C)CO)C[C@@H](C)[C@@H](CN(C)S(=O)(=O)c2ccc(Cl)cc2)OCCCC[C@@H](C)O3)cc1	inactive

Compound	cytotoxicity call
O=C(NCCCN1CCOCC1)c1cccnc1	inactive
CN(C)C(=O)N[C@H]1CN(S(C)(=O)=O)[C@H]2CCCO[C@@H]12	inactive
CC(C)(C)[S@@](=O)N1Cc2cc(C(=O)N3CCCCC3)nc(-c3cccc(-c4ccccc4F)c3)c2[C@H]1CCO	inactive
COc1ccc(NC(=O)Nc2ccc3c(c2)C(=O)N([C@@H](C)CO)C[C@@H](C)[C@@H](CN(C)S(C)(=O)=O)O3)cc1	inactive
COc1cccc(NC(=O)N[C@@H]2CC[C@H](CC(=O)N3CCN(C)CC3)O[C@H]2CO)c1	inactive
C[C@@H]1CCCCO[C@H](CN(C)S(=O)(=O)c2ccc(F)cc2)[C@H](C)CN([C@H](C)CO)C(=O)c2cc(NS(=O)(=O)c3ccc(Cl)cc3)ccc2O1	inactive
C[C@H](CO)N1C[C@H](C)[C@@H](CN(C)Cc2ccc(C(=O)Nc3ccccc3N)cc2)Oc2c(NS(C)(=O)=O)cccc2C1=O	inactive
COc1ccc(CN(C)C[C@@H]2OCCCC[C@@H](C)Oc3ccc(NS(=O)(=O)c4ccc(Cl)cc4)cc3C(=O)N([C@H](C)CO)C[C@H]2C)cc1	inactive
Cc1ccc(S(=O)(=O)N(C)C[C@@H]2OCCCC[C@@H](C)Oc3ccc(NC(=O)Nc4ccc(F)cc4)cc3C(=O)N([C@H](C)CO)C[C@@H]2C)cc1	inactive
Cc1noc(C)c1S(=O)(=O)Nc1ccc2c(c1)C(=O)N([C@H](C)CO)C[C@H](C)[C@@H](CN(C)Cc1ccc3c(c1)OCO3)O2	inactive
C[C@@H]1CN([C@H](C)CO)C(=O)Cc2cc(NC(=O)Nc3cccc4ccccc34)ccc2O[C@H]1CN(C)S(=O)(=O)c1ccc(F)cc1	inactive
COc1ccccc1C#Cc1ccc2c(c1)O[C@@H](CN(C)Cc1cccnc1)[C@H](C)CN([C@@H](C)CO)S2(=O)=O	inactive
C[C@H]1CN([C@@H](C)CO)C(=O)c2c(c3ccccc3n2C)-c2ccccc2CO[C@H]1CN(C)Cc1ccc2c(c1)OCCN2C	inactive
C[C@@H]1CN([C@@H](C)CO)C(=O)c2cc(NS(=O)(=O)c3ccc(Cl)cc3)ccc2O[C@@H](C)CCCCO[C@H]1CN(C)C(=O)CCC(F)(F)F	inactive
CNC[C@@H]1OCCCC[C@@H](C)Oc2ccc(NS(=O)(=O)c3cn(C)cn3)cc2C(=O)N([C@@H](C)CO)C[C@@H]1C	inactive
C[C@@H]1CN([C@H](C)CO)C(=O)CCCn2nncc2CO[C@@H]1CN(C)C(=O)Nc1ccc2c(c1)OCCO2	inactive
C[C@H](CO)N1C[C@H](C)[C@H](CN(C)C(=O)Nc2ccccc2C(F)(F)F)OCc2cn(nn2)CCCC1=O	inactive
C[C@H](CO)N1C[C@H](C)[C@@H](CN(C)Cc2ccc(-c3ccccc3)cc2)Oc2c(NC(=O)C3CC3)cccc2C1=O	inactive
C[C@@H]1CN([C@H](C)CO)C(=O)Cc2cc(NC(=O)Nc3ccc(C(F)(F)F)cc3)ccc2O[C@@H]1CN(C)CC1CCCCC1	active
CN(C)Cc1cn(CC[C@@H]2CC[C@@H](NC(=O)Cc3cccnc3)[C@@H](CO)O2)nn1	inactive
